This note sets out measurements from PubChem BioAssay (EPA / NIEHS).

Read-out in assay [1]: Interleukin-8 (IL8), CXCL8 (gene 3576)
The assay can be described thus: BSK_CASM3C_IL8: BioMAP Diversity Plus: CASM3C Assay for Interleukin-8 (IL8) Biomarker Activity (AID 2283042).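 Note: IL-8 protein level quantified by ELISA.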 The note with it: primary human coronary artery smooth muscle cells; actives raise or lower the signal.

Read-out in assay [2]: Human Leukocyte Antigen - DR isotype (HLADR), HLA-DRA (gene 3122)
The assay can be described thus: BSK_CASM3C_HLADR: BioMAP Diversity Plus: CASM3C Assay for Human Leukocyte Antigen - DR isotype (HLADR) Biomarker Activity (AID 2283043).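 Note: cell-surface HLA-DR protein level quantified by ELISA.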 The note with it: primary human coronary artery smooth muscle cells; actives raise or lower the signal.

Read-out in assay [3]: Macrophage colony-stimulating factor (MCSF), CSF1 (gene 1435)
The assay can be described thus: BSK_CASM3C_MCSF: BioMAP Diversity Plus: CASM3C Assay for Macrophage colony-stimulating factor (MCSF) Biomarker Activity (AID 2283044).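 Note: M-CSF protein amount quantified by ELISA after 24 h exposure.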 The note with it: primary human coronary artery smooth muscle cells; actives raise or lower the signal.

Read-out in assay [4]: Low-density lipoprotein receptor (LDLR), LDLR (gene 3949)
The assay can be described thus: BSK_CASM3C_LDLR: BioMAP Diversity Plus: CASM3C Assay for Low-density lipoprotein receptor (LDLR) Biomarker Activity (AID 2283045).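 Note: LDLR protein level on the cell surface quantified by ELISA.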 To be noted: primary human coronary artery smooth muscle cells; actives raise or lower the signal.

Read-out in assay [5]: Monocyte Chemoattractant Protein-1 (MCP1), CCL2 (gene 6347)
The assay can be described thus: BSK_CASM3C_MCP1: BioMAP Diversity Plus: CASM3C Assay for Monocyte Chemoattractant Protein-1 (MCP1) Biomarker Activity (AID 2283046).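 Note: MCP-1 level quantified by ELISA 24 h after dosing.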 To be noted: primary human coronary artery smooth muscle cells; actives raise or lower the signal.

A short description of assay [6]: BSK_CASM3C_Proliferation: Cell Proliferation Assessment in the BioMAP Diversity Plus: CASM3C Assay (AID 2283047).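 Note: sulforhodamine B total protein stain as relative cell number at 560 nm; sub-confluent cells exposed 48 h before staining; fitted both ways against DMSO so gain or loss of cell number.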 The note with it: primary human coronary artery smooth muscle cells.
Read-out in assay [7]: Monokine induced gamma interferon (MIG), CXCL9 (gene 4283)
The assay can be described thus: BSK_CASM3C_MIG: BioMAP Diversity Plus: CASM3C Assay for Monokine induced gamma interferon (MIG) Biomarker Activity (AID 2283048).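 Note: MIG protein level measured by ELISA.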 To be noted: primary human coronary artery smooth muscle cells; actives raise or lower the signal.

Read-out in assay [8]: serum amyloid A (SAA), SAA1 (gene 6288)
The assay can be described thus: BSK_CASM3C_SAA: BioMAP Diversity Plus: CASM3C Assay for serum amyloid A (SAA) Biomarker Activity (AID 2283049).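 Note: SAA protein level quantified by ELISA.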 To be noted: primary human coronary artery smooth muscle cells; actives raise or lower the signal.

Assay [9] can be described thus: BSK_CASM3C_SRB: Viability Assessment in the BioMAP Diversity Plus: CASM3C Assay (AID 2283050).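 Note: total protein by SRB staining as cytotoxicity measure in parallel cultures.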 To be noted: primary human coronary artery smooth muscle cells.
Read-out in assay [10]: Thrombomodulin, THBD (gene 7056)
The assay can be described thus: BSK_CASM3C_Thrombomodulin: BioMAP Diversity Plus: CASM3C Assay for Thrombomodulin Biomarker Activity (AID 2283051).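 Note: thrombomodulin protein level measured by ELISA 24 h after dosing.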 The note with it: primary human coronary artery smooth muscle cells; actives raise or lower the signal.

Read-out in assay [11]: Tissue Factor, F3 (gene 2152)
The assay can be described thus: BSK_CASM3C_TissueFactor: BioMAP Diversity Plus: CASM3C Assay for Tissue Factor Biomarker Activity (AID 2283052).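 Note: cell surface tissue factor protein level read by ELISA.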 The note with it: primary human coronary artery smooth muscle cells; actives raise or lower the signal.

Read-out in assay [12]: Interferon-gamma inducible Protein 10 (IP10), CXCL10 (gene 3627)
The assay can be described thus: BSK_hDFCGF_IP10: BioMAP Diversity Plus: hDFCGF Assay for Interferon-gamma inducible Protein 10 (IP10) Biomarker Activity (AID 2283053). The note with it: primary human foreskin fibroblasts; actives raise or lower the signal. The method, boiled down:
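Human foreskin fibroblast primary cells (hDFCGF system) were dosed with chemical and assayed at 24 h; IP-10 measured by ELISA. Activity fitted bidirectionally relative to DMSO negative control as baseline.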

Read-out in assay [13]: Urokinase-type plasminogen activator receptor (uPAR), PLAUR (gene 5329)
The assay can be described thus: BSK_CASM3C_uPAR: BioMAP Diversity Plus: CASM3C Assay for Urokinase-type plasminogen activator receptor (uPAR) Biomarker Activity (AID 2283054).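 Note: cell-surface uPAR protein level quantified by ELISA.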 The note with it: primary human coronary artery smooth muscle cells; actives raise or lower the signal.

Read-out in assay [14]: Vascular cell adhesion molecule 1 (VCAM1), VCAM1 (gene 7412)
The assay can be described thus: BSK_CASM3C_VCAM1: BioMAP Diversity Plus: CASM3C Assay for Vascular cell adhesion molecule 1 (VCAM1) Biomarker Activity (AID 2283055).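 Note: VCAM-1 protein level quantified by ELISA on the cells.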 To be noted: primary human coronary artery smooth muscle cells; actives raise or lower the signal.

Read-out in assay [15]: Collagen III, COL3A1 (gene 1281)
The assay can be described thus: BSK_hDFCGF_CollagenIII: BioMAP Diversity Plus: hDFCGF Assay for Collagen III Biomarker Activity (AID 2283056). The note with it: primary human foreskin fibroblasts; actives raise or lower the signal. The method, boiled down:
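Response relative to DMSO, fitted in both directions, reflects ELISA-measured collagen III in human primary skin fibroblasts 24 h after compound addition.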

Read-out in assay [16]: Epidermal growth factor receptor (EGFR), EGFR (gene 1956)
The assay can be described thus: BSK_hDFCGF_EGFR: BioMAP Diversity Plus: hDFCGF Assay for Epidermal growth factor receptor (EGFR) Biomarker Activity (AID 2283057). To be noted: primary human foreskin fibroblasts; actives raise or lower the signal. The method in brief:
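Primary human foreskin fibroblasts were exposed to compound for 24 h, after which cell-surface EGFR was quantified by ELISA. Activity was fitted bidirectionally against the DMSO negative control as baseline.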

Read-out in assay [17]: Interleukin-8 (IL8), CXCL8 (gene 3576)
The assay can be described thus: BSK_hDFCGF_IL8: BioMAP Diversity Plus: hDFCGF Assay for Interleukin-8 (IL8) Biomarker Activity (AID 2283058). To be noted: primary human foreskin fibroblasts; actives raise or lower the signal. The method in brief:
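Fibroblast monolayers (human foreskin, hDFCGF) received test chemical for 24 h before ELISA detection of IL-8; either increases or decreases relative to DMSO count as activity.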

A short description of assay [18]: BSK_hDFCGF_Proliferation: Cell Proliferation Assessment in the BioMAP Diversity Plus: hDFCGF Assay (AID 2283059).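 Note: curves fitted for both rise and fall of signal versus DMSO baseline.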 To be noted: primary human foreskin fibroblasts. The method, boiled down: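 Steps: dose primary human dermal fibroblasts (foreskin); […] fix in 10% TCA; stain with 0.1% SRB; read 560 nm; fit gain or loss of signal against DMSO.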
Read-out in assay [19]: Macrophage colony-stimulating factor (MCSF), CSF1 (gene 1435)
The assay can be described thus: BSK_hDFCGF_MCSF: BioMAP Diversity Plus: hDFCGF Assay for Macrophage colony-stimulating factor (MCSF) Biomarker Activity (AID 2283060). The note with it: primary human foreskin fibroblasts; actives raise or lower the signal. The method in brief: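 fibroblasts (human foreskin, primary), 24 h post-dose; M-CSF by ELISA; bidirectional fit, DMSO = baseline.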

Assay [20] is described as follows: BSK_hDFCGF_SRB: Viability Assessment in the BioMAP Diversity Plus: hDFCGF Assay (AID 2283061).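 Note: cells exposed to compound for 24 h before the read.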 To be noted: primary human foreskin fibroblasts. The method, boiled down:
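SRB-based viability read on primary human skin fibroblasts at 24 h: TCA fixation, 0.1% dye, 560 nm. Gain or loss of signal is fitted against the DMSO negative control.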

Activity calls are given as the source filed them. Rule for the calls: active = hit-call score of the fitted dose curve at least 0.9, where 1 is the maximum; inactive = score below 0.9.

As a reminder, the AC50 is the concentration at which the activity in the assay is half-maximal. Regarding `O=C1CCCCC1`, the outcome in [1], in assay [2], in assay [3], in assay [4], in assay [5] and in [6] was inactive. For the same compound, the outcome in assay [7], in [8], in assay [9], in assay [11], in assay [12] and in [13] was inactive. The result in assay [14], in [15], in assay [16], in assay [17], in assay [18] and in [19] was inactive. Besides, the outcome in [20] was inactive. The half-maximal activity concentration (AC50) in assay [10] was 0.194 µM (active).

With `CC(C)c1cccc(C(C)C)c1`, the outcome in assay [1], in [2], in assay [3], in assay [4], in assay [5] and in assay [6] was inactive. In addition, the outcome in [7], in assay [8], in [9], in [10], in assay [11] and in assay [12] was inactive. The result in assay [13], in assay [14], in assay [15], in assay [16], in assay [17] and in assay [18] was inactive. Also, the outcome in assay [19] and in assay [20] was inactive.

For the compound `OCC(O)CO`, the result in assay [1], in assay [2], in assay [3], in assay [4], in assay [5] and in assay [6] was inactive. Besides, the outcome in assay [7], in assay [8], in [9], in assay [10], in assay [11] and in [12] was inactive. Also, the outcome in assay [13], in [14], in assay [15], in assay [16], in [17] and in [18] was inactive. In addition, the result in assay [19] and in assay [20] was inactive.

Regarding `CN(C)CCCN(C)CCCN(C)C`, the outcome in [1], in assay [2], in assay [3], in assay [4], in assay [5] and in assay [6] was inactive. Also, the result in assay [7], in assay [8], in assay [9], in assay [10], in assay [11] and in assay [12] was inactive. The outcome in assay [13], in [14], in [15], in assay [16], in [17] and in [18] was inactive. Moreover, the result in assay [19] and in assay [20] was inactive.

`O=C(O)CN(CC(=O)O)CC(=O)O`: the outcome in assay [1], in assay [2], in assay [3], in [4], in assay [5] and in assay [6] was inactive. The outcome in [7], in [8], in assay [9], in assay [10], in assay [11] and in assay [12] was inactive. Besides, the outcome in assay [13], in assay [14], in [15], in [16], in assay [17] and in assay [18] was inactive. Besides, the result in assay [19] and in assay [20] was inactive.

In the case of `NC1CCCCC1`, the outcome in assay [1], in assay [2], in assay [3], in assay [4], in assay [5] and in assay [6] was inactive. The outcome in assay [7], in assay [8], in assay [9], in [10], in assay [11] and in assay [12] was inactive. For the same compound, the result in [13], in assay [14], in [15], in [16], in [17] and in assay [18] was inactive. Moreover, the result in assay [19] and in assay [20] was inactive.

`Nc1nc(=S)c2[nH]cnc2[nH]1`: the outcome in assay [1], in assay [2], in [3], in [5], in [7] and in [8] was inactive. Besides, the outcome in assay [9], in [10], in [11], in assay [12], in assay [13] and in assay [14] was inactive. For the same compound, the result in assay [16], in [17], in assay [19] and in assay [20] was inactive. Further, the AC50 was 3.72 µM (active) in assay [4], 4.67 µM (active) in assay [6], 26.1 µM (active) in assay [15] and 14 µM (active) in [18].
